# This is one part of a sample in which the strongest signals are shown more often than they occur.
# B1: HML-Native (Hypnea musciformis), P84871 (protein)
# chain: QKFCTLDIAPVCCQIVIGGGMYTAGNACMCEGFVSGVGRCENPKECPCTREAQIPSCCSSRWGLVSVTGKCACDCLGGTVAFPEPCPSPY
# Legend:
# Experiment in all cases: glycan array binding signal (z-score within array); higher = stronger binding
# Settings in all cases: glycan notation: IUPAC condensed, linker removed
# [1] = target: Fuc(a1-2)Gal(b1-3)[Fuc(a1-4)]GlcNAc(b1-3)[Fuc(a1-3)[Gal(b1-4)]GlcNAc(b1-6)]Gal(b1-4)Glc
# In short: (§1)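 Glycan array binding is given as a within-array Z-score, which can be read as non-binding when negative. The arrays, 3228 of them, came from the Consortium for Functional Glycomics database and were retained only where the protein sequence was available. Z-scores were averaged across arrays of the same protein sequence at different concentrations or buffers and across linkers.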
# [2] = target: Fuc(a1-2)Gal(b1-4)[Fuc(a1-3)]GlcNAc(b1-2)[Fuc(a1-2)Gal(b1-4)[Fuc(a1-3)]GlcNAc(b1-4)]Man(a1-3)[Fuc(a1-2)Gal(b1-4)[Fuc(a1-3)]GlcNAc(b1-2)Man(a1-6)]Man(b1-4)GlcNAc(b1-4)GlcNAc
# In short: as §1
# [3] = target: Fuc(a1-2)[Gal(a1-3)]Gal(b1-3)GlcNAc
# In short: as §1
# [4] = target: Fuc(a1-2)[Gal(a1-3)]Gal(b1-4)[Fuc(a1-3)]Glc
# In short: as §1
# [5] = target: Fuc(a1-2)[GalNAc(a1-3)]Gal(b1-3)GlcNAc(b1-2)Man(a1-3)[Fuc(a1-2)[GalNAc(a1-3)]Gal(b1-3)GlcNAc(b1-2)Man(a1-6)]Man(b1-4)GlcNAc(b1-4)GlcNAc
# In short: as §1
# [6] = target: Fuc(a1-2)[GalNAc(a1-3)]Gal(b1-4)GlcNAc(b1-3)GalNAc
# In short: as §1
# [7] = target: Fuc(a1-2)[GalNAc(a1-4)]Gal(b1-4)GlcNAc
# In short: as §1
# [8] = target: Gal(b1-3)GalNAc(b1-4)[Neu5Ac(a2-3)]Gal(b1-4)Glc
# In short: as §1
# [9] = target: Gal(b1-3)GlcNAc(b1-2)Man(a1-3)[Gal(b1-3)GlcNAc(b1-2)Man(a1-6)]Man(b1-4)GlcNAc(b1-4)[Fuc(a1-6)]GlcNAc
# In short: as §1
# [10] = target: Gal(b1-3)GlcNAc(b1-2)Man(a1-3)[GlcNAc(b1-4)][Gal(b1-3)GlcNAc(b1-2)Man(a1-6)]Man(b1-4)GlcNAc(b1-4)GlcNAc
# In short: as §1
# Gal(b1-4)Glc6S = target: Gal(b1-4)Glc6S
# In short: as §1
# [11] = target: Gal(b1-4)GlcNAc(b1-2)Man(a1-3)[Gal(b1-4)GlcNAc(b1-2)Man(a1-6)]Man(b1-4)GlcNAc(b1-4)[Fuc(a1-6)]GlcNAc
# In short: as §1
# [12] = target: Gal(b1-4)GlcNAc(b1-2)Man(a1-3)[Gal(b1-4)GlcNAc(b1-2)Man(a1-6)][Gal(b1-4)GlcNAc(b1-4)]Man(b1-4)GlcNAc(b1-4)[Fuc(a1-6)]GlcNAc
# In short: as §1
# [13] = target: Gal(b1-4)GlcNAc(b1-3)Gal(b1-3)GalNAc
# In short: as §1
# [14] = target: Gal(b1-4)GlcNAc(b1-3)Gal(b1-4)GlcNAc(b1-2)Man(a1-3)[Gal(b1-4)GlcNAc(b1-3)Gal(b1-4)GlcNAc(b1-2)Man(a1-6)]Man(b1-4)GlcNAc(b1-4)[Fuc(a1-6)]GlcNAc
# In short: as §1
# [15] = target: Gal(b1-4)GlcNAc(b1-3)Gal(b1-4)GlcNAc(b1-3)Gal(b1-4)GlcNAc(b1-2)Man(a1-3)[Gal(b1-4)GlcNAc(b1-3)Gal(b1-4)GlcNAc(b1-3)Gal(b1-4)GlcNAc(b1-2)Man(a1-6)]Man(b1-4)GlcNAc(b1-4)[Fuc(a1-6)]GlcNAc
# In short: as §1
# [16] = target: Gal(b1-4)GlcNAc(b1-3)Gal(b1-4)GlcNAc(b1-3)Gal(b1-4)GlcNAc(b1-3)Gal(b1-4)GlcNAc(b1-2)Man(a1-3)[Gal(b1-4)GlcNAc(b1-3)Gal(b1-4)GlcNAc(b1-3)Gal(b1-4)GlcNAc(b1-3)Gal(b1-4)GlcNAc(b1-2)Man(a1-6)]Man(b1-4)GlcNAc(b1-4)[Fuc(a1-6)]GlcNAc
# In short: as §1
# [17] = target: Gal(b1-4)GlcNAc(b1-3)Gal(b1-4)GlcNAc(b1-3)Gal(b1-4)GlcNAc(b1-3)Gal(b1-4)GlcNAc(b1-3)Gal(b1-4)GlcNAc(b1-2)Man(a1-3)[Gal(b1-4)GlcNAc(b1-3)Gal(b1-4)GlcNAc(b1-3)Gal(b1-4)GlcNAc(b1-3)Gal(b1-4)GlcNAc(b1-3)Gal(b1-4)GlcNAc(b1-2)Man(a1-6)]Man(b1-4)GlcNAc(b1-4)[Fuc(a1-6)]GlcNAc
# In short: as §1
# [18] = target: Gal(b1-4)GlcNAc(b1-3)Gal(b1-4)GlcNAc(b1-6)[Gal(b1-3)]GalNAc
# In short: as §1
# Gal3S(b1-4)GlcNAc = target: Gal3S(b1-4)GlcNAc
# In short: as §1
# Gal6S(b1-3)GlcNAc6S = target: Gal6S(b1-3)GlcNAc6S
# In short: as §1
# [19] = target: GalNAc(b1-3)Gal(a1-6)Gal(b1-4)Glc
# In short: as §1
# GalNAc(b1-4)Gal(b1-4)Glc = target: GalNAc(b1-4)Gal(b1-4)Glc
# In short: as §1
# GalNAc(b1-6)GalNAc = target: GalNAc(b1-6)GalNAc
# In short: as §1
# GlcA(b1-6)Gal = target: GlcA(b1-6)Gal
# In short: as §1
# [20] = target: GlcNAc(a1-4)Gal(b1-4)GlcNAc(b1-3)Gal(b1-4)[Fuc(a1-3)]GlcNAc(b1-3)Gal(b1-4)[Fuc(a1-3)]GlcNAc
# In short: as §1
# [21] = target: GlcNAc(b1-2)[GlcNAc(b1-4)]Man(a1-3)[GlcNAc(b1-2)Man(a1-6)]Man(b1-4)GlcNAc(b1-4)GlcNAc
# In short: as §1
# [22] = target: GlcNAc(b1-2)[GlcNAc(b1-6)]Man(a1-6)[GlcNAc(b1-2)Man(a1-3)]Man(b1-4)GlcNAc(b1-4)[Fuc(a1-6)]GlcNAc
# In short: as §1
# GlcNAc(b1-3)Fuc = target: GlcNAc(b1-3)Fuc
# In short: as §1
# GlcNAc(b1-3)Gal(b1-4)Glc = target: GlcNAc(b1-3)Gal(b1-4)Glc
# In short: as §1
# [23] = target: GlcNAc(b1-3)Gal(b1-4)GlcNAc(b1-2)Man(a1-3)[GlcNAc(b1-3)Gal(b1-4)GlcNAc(b1-2)Man(a1-6)]Man(b1-4)GlcNAc(b1-4)[Fuc(a1-6)]GlcNAc
# In short: as §1
# [24] = target: GlcNAc(b1-3)Gal(b1-4)GlcNAc(b1-3)Gal(b1-4)GlcNAc(b1-2)Man(a1-3)[GlcNAc(b1-3)Gal(b1-4)GlcNAc(b1-3)Gal(b1-4)GlcNAc(b1-2)Man(a1-6)]Man(b1-4)GlcNAc(b1-4)[Fuc(a1-6)]GlcNAc
# In short: as §1
# [25] = target: GlcNAc(b1-3)Gal(b1-4)GlcNAc(b1-3)Gal(b1-4)GlcNAc(b1-3)Gal(b1-4)GlcNAc(b1-2)Man(a1-3)[GlcNAc(b1-3)Gal(b1-4)GlcNAc(b1-3)Gal(b1-4)GlcNAc(b1-3)Gal(b1-4)GlcNAc(b1-2)Man(a1-6)]Man(b1-4)GlcNAc(b1-4)[Fuc(a1-6)]GlcNAc
# In short: as §1
# [26] = target: GlcNAc(b1-3)Gal(b1-4)GlcNAc(b1-3)Gal(b1-4)GlcNAc(b1-3)Gal(b1-4)GlcNAc(b1-2)[GlcNAc(b1-3)Gal(b1-4)GlcNAc(b1-3)Gal(b1-4)GlcNAc(b1-3)Gal(b1-4)GlcNAc(b1-6)]Man(a1-6)[GlcNAc(b1-3)Gal(b1-4)GlcNAc(b1-3)Gal(b1-4)GlcNAc(b1-3)Gal(b1-4)GlcNAc(b1-2)Man(a1-3)]Man(b1-4)GlcNAc(b1-4)[Fuc(a1-6)]GlcNAc
# In short: as §1
# [27] = target: GlcNAc(b1-3)Gal(b1-4)GlcNAc(b1-6)[Gal(b1-3)]GalNAc
# In short: as §1
# [28] = target: GlcNAc(b1-4)GlcNAc(b1-4)GlcNAc(b1-4)GlcNAc(b1-4)GlcNAc(b1-4)GlcNAc
# In short: as §1
# [29] = target: GlcNAc(b1-4)[GlcNAc(b1-6)]GalNAc
# In short: as §1
# [30] = target: Man(a1-2)Man(a1-2)Man(a1-6)[Man(a1-3)]Man
# In short: as §1
# [31] = target: Man(a1-3)[Man(a1-6)]Man(b1-4)GlcNAc(b1-4)[Fuc(a1-6)]GlcNAc
# In short: as §1
# Man(a1-6)Man = target: Man(a1-6)Man
# In short: as §1
# [32] = target: Neu5Ac(a2-3)Gal(b1-3)GlcNAc(b1-3)Gal(b1-3)GlcNAc
# In short: as §1
# Neu5Ac(a2-3)GalNAc = target: Neu5Ac(a2-3)GalNAc
# In short: as §1
# [33] = target: Neu5Ac(a2-6)Gal(b1-4)GlcNAc(b1-2)Man(a1-3)Man(b1-4)GlcNAc(b1-4)GlcNAc
# In short: as §1
# [34] = target: Neu5Ac(a2-6)Gal(b1-4)GlcNAc(b1-2)Man(a1-3)[Man(a1-6)]Man(b1-4)GlcNAc(b1-4)GlcNAc
# In short: as §1
# [35] = target: Neu5Ac(a2-6)Gal(b1-4)GlcNAc(b1-2)Man(a1-3)[Neu5Ac(a2-6)Gal(b1-4)GlcNAc(b1-2)Man(a1-6)]Man(b1-4)GlcNAc(b1-4)[Fuc(a1-6)]GlcNAc
# In short: as §1
# [36] = target: Neu5Ac(a2-6)Gal(b1-4)GlcNAc(b1-3)Gal(b1-4)GlcNAc(b1-6)[Gal(b1-3)]GalNAc
# In short: as §1
binder,measurement,setting,value
B1,glycan array binding signal (z-score),[1],-0.188
same,glycan array binding signal (z-score),[2],-0.059
same,glycan array binding signal (z-score),[3],-0.211
same,glycan array binding signal (z-score),[4],-0.283
same,glycan array binding signal (z-score),[5],-0.093
same,glycan array binding signal (z-score),[6],-0.302
same,glycan array binding signal (z-score),[7],-0.162
same,glycan array binding signal (z-score),[8],-0.318
same,glycan array binding signal (z-score),[9],5.16
same,glycan array binding signal (z-score),[10],-0.276
same,glycan array binding signal (z-score),Gal(b1-4)Glc6S,-0.313
same,glycan array binding signal (z-score),[11],5.65
same,glycan array binding signal (z-score),[12],1.48
same,glycan array binding signal (z-score),[13],-0.238
same,glycan array binding signal (z-score),[14],5.52
same,glycan array binding signal (z-score),[15],4.93
same,glycan array binding signal (z-score),[16],4.9
same,glycan array binding signal (z-score),[17],4.8
same,glycan array binding signal (z-score),[18],-0.192
same,glycan array binding signal (z-score),Gal3S(b1-4)GlcNAc,-0.233
same,glycan array binding signal (z-score),Gal6S(b1-3)GlcNAc6S,-0.323
same,glycan array binding signal (z-score),[19],-0.345
same,glycan array binding signal (z-score),GalNAc(b1-4)Gal(b1-4)Glc,-0.252
same,glycan array binding signal (z-score),GalNAc(b1-6)GalNAc,-0.284
same,glycan array binding signal (z-score),GlcA(b1-6)Gal,-0.241
same,glycan array binding signal (z-score),[20],0.641
same,glycan array binding signal (z-score),[21],-0.307
same,glycan array binding signal (z-score),[22],4.99
same,glycan array binding signal (z-score),GlcNAc(b1-3)Fuc,-0.11
same,glycan array binding signal (z-score),GlcNAc(b1-3)Gal(b1-4)Glc,-0.205
same,glycan array binding signal (z-score),[23],5.62
same,glycan array binding signal (z-score),[24],5.5
same,glycan array binding signal (z-score),[25],5.16
same,glycan array binding signal (z-score),[26],1.38
same,glycan array binding signal (z-score),[27],-0.272
same,glycan array binding signal (z-score),[28],-0.197
same,glycan array binding signal (z-score),[29],-0.239
same,glycan array binding signal (z-score),[30],-0.005
same,glycan array binding signal (z-score),[31],5.72
same,glycan array binding signal (z-score),Man(a1-6)Man,-0.3
same,glycan array binding signal (z-score),[32],-0.295
same,glycan array binding signal (z-score),Neu5Ac(a2-3)GalNAc,-0.258
same,glycan array binding signal (z-score),[33],-0.157
same,glycan array binding signal (z-score),[34],-0.166
same,glycan array binding signal (z-score),[35],5.65
same,glycan array binding signal (z-score),[36],-0.205

# Reference: the supplement of paper PMC8728848
